Several values for one entry are separate records, joined by “and”; a condition that tells them apart may be missing. Identical values can stand only once. In all, about 5,600 compounds went through this assay and about 390 (7%) showed an effect of 50% or more. What follows is part of a selection rich in strong results, with near analogues and random picks from the rest.

For the assay, the target named is T1, Protein deacetylase HDAC6 (Homo sapiens) (UniProt Q9UBN7).
T1 sequence (whole entry): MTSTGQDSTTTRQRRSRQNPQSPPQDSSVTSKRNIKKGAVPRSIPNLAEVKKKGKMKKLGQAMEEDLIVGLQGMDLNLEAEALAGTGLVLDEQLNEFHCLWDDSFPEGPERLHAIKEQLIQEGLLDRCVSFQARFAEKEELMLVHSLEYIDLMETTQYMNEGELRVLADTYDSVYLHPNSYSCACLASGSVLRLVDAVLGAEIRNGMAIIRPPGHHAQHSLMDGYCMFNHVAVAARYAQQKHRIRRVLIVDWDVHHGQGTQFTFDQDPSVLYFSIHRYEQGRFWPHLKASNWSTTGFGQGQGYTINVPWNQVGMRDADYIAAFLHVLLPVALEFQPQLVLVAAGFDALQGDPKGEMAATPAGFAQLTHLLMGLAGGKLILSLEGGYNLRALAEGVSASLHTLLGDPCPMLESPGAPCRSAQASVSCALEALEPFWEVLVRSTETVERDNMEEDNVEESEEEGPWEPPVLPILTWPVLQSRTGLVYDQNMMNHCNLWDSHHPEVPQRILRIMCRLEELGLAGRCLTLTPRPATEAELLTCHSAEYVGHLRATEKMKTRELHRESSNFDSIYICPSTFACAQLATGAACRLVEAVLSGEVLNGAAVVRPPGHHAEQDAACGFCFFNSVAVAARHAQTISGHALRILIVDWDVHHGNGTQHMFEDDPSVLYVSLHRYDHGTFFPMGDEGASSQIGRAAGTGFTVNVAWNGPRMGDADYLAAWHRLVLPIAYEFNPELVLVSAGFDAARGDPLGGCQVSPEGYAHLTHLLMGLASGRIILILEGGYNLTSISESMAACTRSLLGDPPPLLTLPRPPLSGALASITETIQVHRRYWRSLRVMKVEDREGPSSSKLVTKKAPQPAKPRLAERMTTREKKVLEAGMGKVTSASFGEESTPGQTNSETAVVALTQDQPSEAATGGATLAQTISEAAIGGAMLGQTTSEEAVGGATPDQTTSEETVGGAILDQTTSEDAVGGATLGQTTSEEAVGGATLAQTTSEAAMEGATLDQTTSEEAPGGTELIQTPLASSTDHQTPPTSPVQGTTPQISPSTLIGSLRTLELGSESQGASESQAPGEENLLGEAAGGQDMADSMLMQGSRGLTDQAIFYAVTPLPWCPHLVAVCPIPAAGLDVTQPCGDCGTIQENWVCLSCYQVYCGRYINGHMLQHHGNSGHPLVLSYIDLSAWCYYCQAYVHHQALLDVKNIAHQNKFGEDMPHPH
The conditions noted are these: at 10 µM.
Usually inhibition stands for the relative decrease from the control value, in per cent. Regarding `Nc1cccc2c(=O)[nH][nH]c(=O)c12`, the inhibition is 35.2%.
Consider `O=C(O)c1cc(-c2ccccc2)nc2ccccc12`, for which the inhibition worked out at 16.3%.
Next, `COc1ccc(S(=O)(=O)Nc2c(C)cc(C)cc2C)cc1`: -8.52%; `O=C1NCCc2[nH]c(-c3ccncc3)cc21`: -2.78%; `COc1ccc(/C=C/C(=O)Nc2ccccc2C(=O)O)cc1OC`: 40.8%.
In the case of `COc1ccc([C@@H]2Sc3ccccc3N(CCN(C)C)C(=O)[C@@H]2OC(C)=O)cc1` it was 10.1%; in that of `CC(C)(C)C(O)/C=C/c1ccc2c(c1)OCO2` (centres undefined), 15.9%.
In the case of `CCCCc1nc(Cl)c(C(=O)O)n1Cc1ccc(-c2ccccc2-c2nn[nH]n2)cc1` it was 6.5%.
In the case of `Cc1cccc(Nc2ccncc2S(=O)(=O)NC(=O)NC(C)C)c1`, the inhibition stood at -9.9%.
In the case of `O=C1c2ccc(Nc3ccc(F)cc3F)cc2CCc2ccc(OC[C@H](O)CO)cc21` it was 24.2%; in that of `O=S(=O)(Cc1ccccc1)Nc1ccc(-c2ccc3c(cnn3-c3ccc(F)cc3)c2)c(C(F)(F)F)c1`, -8.14%.
Next, `O=C(Nc1c(Cl)cncc1Cl)c1ccc(OC(F)F)c(OCC2CC2)c1`: -1.25%.
Next, `COC1=C(OC)C(=O)C(C/C=C(\C)CC/C=C(\C)CC/C=C(\C)CC/C=C(\C)CC/C=C(\C)CC/C=C(\C)CC/C=C(\C)CC/C=C(\C)CC/C=C(\C)CCC=C(C)C)=C(C)C1=O`: 4.15%; `O=C(O)CCc1nc2ccccc2[nH]1`: 10.6%.
In the case of `O=C1OC2(c3cc(I)c(O)c(I)c3Oc3c2cc(I)c(O)c3I)c2c(Cl)c(Cl)c(Cl)c(Cl)c21`, the inhibition is 69.2% and 74.6%.
In the case of `N=C(N)NCCC[C@H](NC(=O)c1sccc1NS(=O)(=O)c1cccc2nsnc12)C(=O)O` it was -2.5%.
In the case of `CS(=O)(=O)c1ccc(-c2cnc(NCc3ccco3)n3cnnc23)cc1` it was 7.67%; in that of `O=C(O)/C=C/c1ccc(-c2ccc(O)c(C34CC5CC(CC(C5)C3)C4)c2)cc1`, 30.5%; in that of `O=C(NC1CC1)c1cc(-c2cccs2)on1`, 75.4%.
Next, `N[C@@H]1CCCN(c2c(/C=C3\SC(=O)NC3=O)cccc2-c2ccccc2)C1`: 104%; `CC(C)C[C@H](NC(=O)[C@@H](Cc1c[nH]c2ccccc12)NC(=O)[C@H](Cc1ccc(O)cc1)NC(=O)[C@H](CO)NC(=O)[C@H](Cc1c[nH]c2ccccc12)NC(=O)[C@H](Cc1c[nH]cn1)NC(=O)[C@@H]1CCC(=O)N1)C(=O)N[C@@H](CCCNC(=N)N)C(=O)N1CCC[C@H]1C(=O)NCC(N)=O`: -2.71%.
Take `CN(N=O)C(=O)N[C@@H](C=O)[C@@H](O)[C@H](O)[C@H](O)CO`: the inhibition was -1.89%.
Next, `O=C1/C(=C/c2ccccc2)C(NC2CCCCC2)c2ccccc21` (centres undefined): 8.83%; `CCCCOC(=O)c1ccc(O)cc1`: 86.8%.
`CC(C)OC(=O)c1cc2c(OCC(O)CNC(C)(C)C)cccc2[nH]1` (centres undefined): the inhibition was determined as 17%.
In the case of `COc1cc(/C=C2\CCC/C(=C\c3ccc(O)c(OC)c3)C2=O)ccc1O` it was 35.9%; in that of `C/C(O)=C(\C#N)C(=O)Nc1ccc(C(F)(F)F)cc1`, 58%; in that of `CC(C)C(=O)OC[C@@]1(N=[N+]=[N-])O[C@@H](n2ccc(N)nc2=O)[C@H](OC(=O)C(C)C)[C@@H]1OC(=O)C(C)C`, 10.6%.
Next, `NC(=O)OCC(O)COc1ccc(Cl)cc1` (centres undefined): 47.1%; `O=C(O)Cc1cccc2c(=O)cc(-c3ccccc3)oc12`: 23.3%; `C=CCNC(=O)c1cc([N+](=O)[O-])cc2c(=O)[nH]c(Nc3ccc(Cl)c(Cl)c3)nc12`: 17.8%.
In the case of `N[C@@H](C(=O)O)c1ccc(O)c(C(=O)O)c1` it was 1.46%; in that of `Cc1cn([C@H]2C=C[C@@H](CO)O2)c(=O)[nH]c1=O`, 102%; in that of `COc1ccc2[nH]c(C(=O)c3ccccc3)cc2c1`, 109%.
On to `COc1cc2c(=O)c(-c3ccc(O)cc3)coc2cc1O`, for which the inhibition stood at 98.7%.
As for `O=C(O)c1ccc2nc(-c3cc(Cl)cc(Cl)c3)oc2c1`, the inhibition turned out to be 76.5%.
Next, `CCc1nc2ccc(Cl)cn2c1C(=O)NCc1ccc(N2CCC(c3ccc(OC(F)(F)F)cc3)CC2)cc1`: 6.99%; `O=C1c2c(O)cc(O)cc2O[C@H](c2cc(O)c(O)c(O)c2)[C@H]1O`: -0.55%; `Nc1nc2c(ccc3ccccc32)s1`: 67.3%.
Next, `O=C(O)c1cc(C(=O)O)c(C(=O)N(Cc2cccc(Oc3ccccc3)c2)[C@H]2CCCc3ccccc32)cc1C(=O)O`: 7.63%; `CN[C@H](C(=O)N[C@H](C(=O)N(C)[C@H](/C=C(\C)C(=O)O)C(C)C)C(C)(C)C)C(C)(C)c1ccccc1`: -3.5%; `CCC(=O)c1cc(-c2ccc(Cl)cc2)n(-c2ccc(S(N)(=O)=O)cc2)c1C`: 23.3%.
In the case of `CC(=O)/N=c1/[nH]c(C)c(-c2ccc(Cl)c(S(=O)(=O)NCCO)c2)s1` it was 23.4%; in that of `COc1cc(NC(=O)Nc2cccc(CNC(=O)O[C@H]3CCOC3)c2)ccc1-c1cnco1`, 38.8%; in that of `CNC(=O)CN(CCN(CCN(CC(=O)O)CC(=O)NC)CC(=O)O)CC(=O)O`, 17.5%.
Regarding `Cc1cnc(-c2ccccc2C(C)C)nc1NCc1ccc(-n2ccnn2)cc1`, the inhibition was determined as 23.1%.
Next, `O=C1NC(=O)/C(=C/c2ccc(-c3ccc(F)cc3O)o2)S1`: 90.4%; `CC1(C)CC(Oc2ccc(-c3ccc(-c4cn[nH]c4)cc3O)nn2)CC(C)(C)N1`: 8.09%; `CC(C)(C)c1cc(NC(=O)Nc2ccc(-c3cn4c(n3)sc3cc(OCCN5CCOCC5)ccc34)cc2)no1`: 1.57%.
